Bioassay records: PubChem BioAssay, National Center for Advancing Translational Sciences (NCATS)
MCF10A rereplic – DNA re-replication induction in MCF 10a cells; MCF 10A DNA re-replication, Hoechst nuclear intensity, 48 h; Potency, µM (highest dose often 46.1 µM), without a hit: top-dose activity, positive = re-replication, usual class: activators; 2.9% of 350,000 active; also: % of control where 0% means no effect; nearly all actives have a fitted effect of over 50% in size
KB-3-1 tox – kills parental KB-3-1 adenocarcinoma cells; KB-3-1 viability, CellTiter-Glo ATP luminescence, 72 h; Potency, µM (top dose mostly 46.1 µM), actives largely listed as cytotoxic; 1.4% of 400,000 active; also: % is scaled to controls: 0 for no effect and ±100 for the full control effect; nearly all actives have a fitted effect of over 60% in size
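Parental KB-3-1 adenocarcinoma cells in phenol-red-free DMEM with 10% FBS were pin-treated with compounds at several concentrations, incubated 72 h at 37 °C, and viability read by CellTiter-Glo luminescence; concentration-effect curves were fitted after normalization.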
ELG1 repair inh – blocks ELG1-dependent DNA repair in HEK293T cells. HEK293T ELG1-luciferase reporter, luminescence, 16 h; DNA damage induced by 5-fluorouridine. Potency, µM (series often up to 46.1 µM), without a hit: at the highest dose activity change, negative = inhibition, actives largely listed as inhibitors. 2.3% of 330,000 active; also: % is scaled to controls: 0 for no effect and ±100 for the full control effect; nearly all actives have a fitted effect of over 55% in size
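5-Fluorouridine DNA damage + compound/DMSO, 2,000 cells/well, 16 h, 37 °C/5% CO2. ONE-Glo, 30 min RT, luminescence. Readout = decrease in reporter signal.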
KB-V1 MDR tox – KB-V1 MDR subline cytotoxicity | KB-V1 MDR cells viability, CellTiter-Glo, 72 h | Potency, µM (titrated, usually from 46.1 µM), usual class: cytotoxic | 3.4% of 400,000 active | AID 1347076; also: % is scaled to controls: 0 for no effect and ±100 for the full control effect; nearly all actives have a fitted effect of over 60% in size
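Luminescent ATP read-out (CellTiter-Glo, 10 min) measures survival of drug-selected KB-V1 MDR cells after 72 h, 37 degrees C compound exposure. Medium: phenol-red-free DMEM, 10% FBS. Values from fitted concentration-response curves.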
SW480 rereplic – induces DNA re-replication in SW480 colon adenocarcinoma cells | SW480 DNA re-replication, Hoechst DNA content imaging, 48 h | Potency, µM (doses to about 46.1 µM), without a hit: at the top dose re-replication activation, most hits filed as activators | 1.8% of 340,000 active | AID 624297; also: % of control where 0% means no effect; nearly all actives have a fitted effect of over 55% in size
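Per well, 250 cells were exposed to pinned compound for 48 hr. Nuclear DNA was visualised with Hoechst (40 min, 37 C) and total object intensity recorded by fluorescence scanning.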
* marks the source's active call; other numbers are inactive results; i = inactive; ? = inconclusive; . = no result shown. Only some compounds are listed: those with a hit (about 8.2% of all), similar ones and a draw of the others. Calls follow the shape of the dose curve; as a rule, active = well fitted curve in the direction sought with a large enough effect; inconclusive = small, poorly fitted or top-dose-only effect, or another doubt; inactive = no such curve, though single readings can be large; an effect the other way counts as inactive or inconclusive. Potency is read from the fitted curve at half-maximal effect.

SMILES | MCF10A rereplic | KB-3-1 tox | ELG1 repair inh | KB-V1 MDR tox | SW480 rereplic
CC(C)=CCC[C@H](C)C[C@@H]1Cc2[nH]c(=S)[nH]c(=O)c2[C@@H](c2ccc(F)cc2)O1 | . | ? | . | i | .
CC1(C(=O)NS(=O)(=O)c2ccc(Cl)cc2)CCN1C(=O)Cc1ccccc1Cl (centres undefined) | . | i | . | i | .
O=C(Nc1ccc(N2CCOCC2)cc1)c1cccc(S(=O)(=O)N2CCCCC2)c1 | 4% | i | 16µM* | i | -2%
Cc1ccc(C)c(N2CCN(c3c(CN4CCCC4)c(=O)oc4ccccc34)CC2)c1 | . | i | . | i | .
O=C(Nc1ccccc1)c1ccc(F)c(S(=O)(=O)N2CCOCC2)c1 | 2% | i | 15µM* | i | 7%
COc1ccccc1NS(=O)(=O)c1cccc(C(=O)N2CCCC2)c1 | -11% | i | 0% | ? | -3%
CC(C)CN(CC(C)C)C(=O)C1CCCN(S(=O)(=O)c2ccc3c(c2)oc(=O)n3C)C1 (centres undefined) | . | i | . | i | .
Cc1ccc(C(=O)Nc2sc3c(c2C(=O)O)CCCCC3)o1 | ? | 16µM* | 3% | ? | -3%
CCOc1cc(NC(=S)Nc2ccccc2)c(OCC)cc1NC(=O)c1ccc(OC)cc1 | 13% | i | ? | i | 2%
Cc1ccc(NC(=O)c2oc3ccc(S(=O)(=O)N4CCC5(CC4)OCCO5)cc3c2C)cc1C | 3% | i | 6.5µM* | i | 2%
Cc1cc(C)c(NC(=O)/C=C\C(=O)O)c([N+](=O)[O-])c1 | 15% | i | -6% | i | 0.16µM*
O=C(c1cnc(Cl)c(Cl)c1)N1CCN(S(=O)(=O)c2ccc3ccccc3c2)CC1 | 92% | i | 1% | i | 12%
CC1=C([N+](=O)[O-])C(c2cccc(Br)c2)C2=C(N1)c1ccccc1C2=O (centres undefined) | ? | 1.6µM* | -2% | ? | 0.65µM*
Cc1ccc(C)c(-n2cc(CNCCCn3cccn3)c(-c3ccccc3)n2)c1 | ? | i | -8% | i | 16µM*
COCC(=O)OC1CCn2c1nc1c2C(=O)C(C)=C(NC(C)=O)C1=O (centres undefined) | 9.2µM* | ? | . | i | 1.5µM*
COc1ccc(Cl)cc1N(C)C(=O)Cn1cnc2sc(C)c(S(=O)(=O)N3CCN(c4ncccn4)CC3)c2c1=O | . | i | . | i | .
O=C1C[C@H]2C=CCc3cccc(c32)CN1Cc1ccc(Br)cc1 | . | i | . | ? | .
CCOc1ccc(N(Cc2ccc(OC)cc2)C(=O)c2ccco2)cc1 | 18% | i | ? | ? | 18%
CN(C)S(=O)(=O)c1ccc2c(c1)Cc1cc(S(=O)(=O)N(C)C)ccc1-2 | -3% | i | 2.3µM* | i | 4%
Cc1cccc(C)c1NC(=O)C1(C)CSCC(=O)N1Cc1cccc(C(F)(F)F)c1 (centres undefined) | . | i | . | ? | .
O=S(=O)(c1ccc(S(=O)(=O)N2CCCC2)cc1)N1CCCCCC1 | 1% | i | 2% | i | -5%
CCC(=O)Nc1nnc2n1CCS2 | . | i | . | i | .
CCC1CCc2c(c3ccccc3[nH]c2=O)O1 (centres undefined) | -1% | i | 3% | ? | -2%
Cc1nc2sc(-c3ccccc3)cc2c(=O)[nH]1 | 26µM* | ? | ? | 16µM* | ?
CC(C)Cn1c(/C=N/Nc2nc3ccccc3[nH]2)nc2ccccc21 | 10% | 16µM* | 17% | ? | ?
O=C(NCCc1ccc(Cl)cc1)C1COc2ccccc2C1 (centres undefined) | . | i | . | i | .
Cc1nc(-c2cccnc2)sc1C(=O)Nc1ccc(F)cc1F | 1% | i | -15% | i | -7%
COc1ccc(CNC(=O)CCc2c(C)nc3c4cccnc4nn3c2C)cc1 | . | i | . | i | .
O=C(CSc1ncnc2ccccc12)Nc1cc(S(=O)(=O)N2CCCCC2)ccc1Cl | 24% | i | 21µM* | ? | 17%
CCOc1ccc(NC(=O)N(C2CCCC2)C2CCN(C(C)=O)CC2)cc1 | -6% | i | -10% | i | -17%
